# Measurements taken from PubChem BioAssay AID686978 (National Center for Advancing Translational Sciences (NCATS), 2013).
# About 64,000 (15%) of roughly 420,000 compounds were called active. Inconclusive results (about 27%) are left out. These entries were drawn from the full list. Values without a mark were called inactive. Calls follow the shape of the dose curve; as a rule, active = well fitted inhibition curve with a large enough effect; inconclusive = small, poorly fitted or top-dose-only effect; inactive = flat fitted curve, though single readings scatter.
# Assay: qHTS for Inhibitors of human tyrosyl-DNA phosphodiesterase 1 (TDP1): qHTS in cells in absence of CPT; also: nearly all actives have a fitted effect of over 55% in size
# Details: DT40 Tdp1-/- hTDP1 cells, no CPT, ATP luminescence, 48 h; activity change, negative = growth inhibition: at 46.2 µM (top of the series)
# How it was run: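 DT40 Tdp1-/-;hTDP1 cells, no CPT (DMSO vehicle only), 400 cells/well; compounds pin-transferred; ≥48 hr, 37 °C; CellTiter-Glo 30 min RT dark, luminescence read.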
# % is scaled to controls: 0 for no effect and ±100 for the full control effect; potency is read from the fitted curve at half-maximal effect.
SMILES,"activity change, negative = growth inhibition [%]",Potency
CC1CC1C(=O)OCC(=O)Nc1cccc(F)c1 (stereo not given),7.03,–
COc1cc2ccccc2cc1C(=O)N(CCN(C)C)c1nc2c(F)cccc2s1,-8.8,–
CC1CCN(C(=S)c2cccc(O)c2)CC1,-4.71,–
CCC(C)N1C(=O)S/C(=C/c2ccc(Sc3nc4ccccc4[nH]3)o2)C1=O (stereo not given),–,11.2 µM (active)
O=C(CCN1C(=O)c2ccncc2C1=O)Nc1ccc2c(c1)OCCO2,-12.2,–
CCN(CC)c1ccc(/C=N/NC(=O)CNC(=O)c2cccnc2)cc1,17.6,–
COc1ccc(NC(=O)CC(NC(C)c2ccccc2)C(=O)O)cc1 (stereo not given),1.75,–
CSc1cccc(NC(=S)N(C(C)C)C(C)c2ccccn2)c1 (stereo not given),–,8.2 µM (active)
O=C(NCc1ccccc1Cl)NC(=O)c1csc([N+](=O)[O-])c1,-0.723,–
CCOc1cc(C(=O)OCC(=O)Nc2cccc(C)c2)ccc1OCC(=O)N1CCOCC1,23.9,–
CC(C)Nc1nc(N(c2ccccc2)c2ccccc2)nc(-n2ccnc2)n1,-24.8,–
COc1cc(OC)cc(C(=O)NC(C(=O)N2CCC2)C(C)C)c1 (stereo not given),-6.14,–
COc1cc(/C=N\NC(=O)CNC(=O)c2cccc([N+](=O)[O-])c2)ccc1O,-0.0452,–
CCCC(NC(=O)c1ccco1)c1nc2ccccc2[nH]1 (stereo not given),-28.5,–
O=S1(=O)CCOC[C@H](Cc2ccccc2)N1Cc1ccccc1Br,-27.8,–
C=CCSC1=C(C#N)C(c2cc(Br)c(O)c(OC)c2)CC(=O)N1 (stereo not given),-1.88,–
O=c1[nH]c2c(c(=O)n1-c1ccccc1)CCO2,-19.7,–
Cc1cccc(C)c1NC(=O)CS(=O)CC(=O)N1CCN(c2ccccc2)CC1 (stereo not given),-24.6,–
COc1cc(OC)c(C(=O)N2CCCC2)cc1OC,-2.13,–
CC1(Cc2cccc(C#N)c2)C(=O)Nc2ccc(-c3cccc(C(F)(F)F)c3)cc21 (stereo not given),–,20.6 µM (active)
COc1ccc(C(=O)NC(=S)Nc2ccc(N3CCCC3)cc2)cc1OC,–,8.2 µM (active)
C/C(Cc1ccccc1)=N\NC(=O)CNC(=O)c1cccc(Br)c1,-2.1,–
CC1CC(C)CN(CCC(=O)Nc2ccc3c(c2)CCC3)C1 (stereo not given),-21.9,–
CN1CCCC1CCO[C@@](C)(c1ccccc1)c1ccc(Cl)cc1 (stereo not given in full),–,14.6 µM (active)
Cc1onc(-c2ccccc2)c1C(=O)N1CCN(S(=O)(=O)c2ccccc2C(F)(F)F)CC1,-6.01,–
OC[C@@H]1CN(Cc2ccc(-c3ccccc3)cc2)C[C@H](n2cnc3c(NC4CCCC4)ncnc32)O1,–,1.3 µM (active)
CCCCNC(=O)CCn1c(=S)[nH]c2cc3c(cc2c1=O)OCO3,-3.61,–
C=CCNc1nnc(SCC(=O)N2CCCCC2)c2ccccc12,4.38,–
Cn1c(SCc2nc3ccccc3s2)nnc1-c1ccc2c(c1)OCO2,-5.86,–
O=S(=O)(ON(c1ccccc1)S(=O)(=O)c1ccccc1)c1ccccc1,-27.9,–
